61 molecules from PubChem BioAssay AID1578 (Sanford-Burnham Center for Chemical Genomics, 2009) can be followed below.

In all, about 290,000 compounds went through this assay and about 3,000 (1%) were called active. This is one part of a sample in which actives are shown more often than they occur. No stated cut-off is given here; in the data, active means inhibition mostly above about 36% (no sharp cut-off); inactive means mostly below about 34%.

The nature of this assay: inhibition of NOD1-driven NF-kB reporter – cell-based, luminescence, uHTS, primary screen (AID 1578).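 Further: HEK-293T reporter cells stimulated with the NOD1 agonist gamma-tri-DAP.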 As to conditions: NOD1-driven NF-kB luciferase reporter cells, at 4 µM, active compounds read high.
As to `Cc1cc(C)nc(NC(=O)c2ccc(C)o2)n1`, the inhibition was -48.4% (inactive). With `CCCCCn1c(N)c(C#N)c2nc3ccccc3nc21`, the inhibition is 8.5% (inactive). On to `O=C(Cn1c(O)c(/C=C2\C=Nc3ccccc32)sc1=O)N1CCOCC1`, for which the inhibition was 12.6% (inactive). `O=C(O)CN1C(=O)/C(=C/c2ccc(SCc3ccccc3)o2)SC1=S`: the inhibition is -39.2% (inactive). The same measure for `Cc1ccc2nc(N3CCN(c4cccc(C)c4C)CC3)c3nnnn3c2c1`: 6.9% (inactive). As to `COc1cc(C(=O)OCC(=O)Nc2ccc(F)cc2F)cc(OC)c1OC`, the inhibition was 3.5% (inactive). With `CCOC(=O)c1ccccc1NC(=O)c1cc2ccccc2o1`, the inhibition is -31.6% (inactive). Consider `Cc1ccc(-c2nc3cnccn3c2Nc2c(C)cccc2C)o1`, for which the inhibition was 71% (active). Regarding `CCOC(=O)c1nnn2c1nc(N1CCOCC1)c1ccccc12`, the inhibition was 3.1% (inactive). For `CCNC1=C(Cl)C(=O)c2ccccc2C1=O`, the inhibition was 4.8% (inactive).

For the molecule `Cc1ccc(OCC(=O)NNc2c3ccccc3nc3ccccc23)cc1`, the inhibition is 52.5% (inactive). Consider `Cc1ccccc1C1c2[nH]c3ccccc3c2CCN1CCCn1cccn1` (stereo unspecified), for which the inhibition is 53.6% (active).

In the case of `N#Cc1cc(C(=O)c2ccccc2O)cn(-c2nccs2)c1=O`, the inhibition is -9.7% (inactive).

Take `Cc1ccc2c(c1)C(=O)c1c(C(=O)O)cccc1-2`: the inhibition was -14.6% (inactive). `Cc1nc2cc(NC(=O)c3ccc(Br)s3)ccc2s1`: the inhibition was -42.5% (inactive). Turning to `CC(C)N=c1scc(-c2cccs2)n1/N=C/c1ccc(O)c(O)c1O`, the inhibition is 54.6% (inactive). `C/C(=N\NC(=O)c1cc2ccccc2cc1O)c1cccs1`: the inhibition was 5.7% (inactive).

For `COc1c(C(=O)NC(=S)Nc2nnn(C)n2)cc2ccccc2c1Br`, the inhibition is 29.6% (inactive). On to `CCCN1C(=O)/C(=C/c2nc3ccccc3c(=O)[nH]2)c2ccccc21`, for which the inhibition was -6.3% (inactive). As for `COc1ccc2c(c1OC)C(=O)OC2`, the inhibition was 33.6% (active). `CC1(C)CC(=O)c2sc(NC(=O)CCS(=O)(=O)c3ccccc3)nc2C1`: the inhibition is 71% (active). With `CC12CN3CCN(CC(C3)C1(O)CN1CCOCC1)C2` (stereo unspecified), the inhibition was -10.8% (inactive).

Take `O=C(CSc1nnc(-c2cccnc2)n1Cc1ccccc1)NCc1ccco1`: the inhibition is 8.8% (inactive). The same measure for `O=C(N/N=C/c1ccccc1)c1ccc(-c2ccccc2)cc1`: -17.2% (inactive). In the case of `O=C(Nc1ccc(NS(=O)(=O)c2ccccc2)cc1)c1cccnc1`, the inhibition was -23.8% (inactive). `Fc1ccc(-n2ncc3c(SCc4cccnc4)ncnc32)cc1`: the inhibition is -6.1% (inactive). The same measure for `Nc1nc2ccccc2n1C(=O)c1ccccc1`: -26.6% (inactive); for `CCOC(=O)C1CCCN(C(=O)CNC(=O)c2nn(-c3ccc(OC)c(Cl)c3)c(=O)c3ccccc23)C1` (stereo unspecified): -5.1% (inactive). For `N#Cc1ccc(C(=O)NCC2CCCCC2)cc1`, the inhibition was 0.9% (inactive). `COc1ccc(C(=O)C(OC(=O)CNC(=O)c2ccco2)c2ccccc2)cc1` (stereo unspecified): the inhibition is -7.7% (inactive).

In the case of `O=C(NC1CCCN(c2ccc(C(F)(F)F)cn2)C1)c1ccncc1` (stereo unspecified), the inhibition was -22% (inactive). For `Nc1ccc(-c2ccc(C(=O)O)s2)cn1`, the inhibition was -26.1% (inactive).

Turning to `COc1cc2c(cc1OC)C(C1C(=O)CCCC1=O)N(C(=O)CCl)CC2` (stereo unspecified), the inhibition was -8% (inactive).

`CC1Cc2cc(S(=O)(=O)N3CCC(C(N)=O)CC3)ccc2N1C(=O)C1CC1` (stereo unspecified): the inhibition is -42.9% (inactive).

For the molecule `CCOC(=O)c1c(C)[nH]c(C)c1-c1ccccc1OC`, the inhibition was 13.9% (inactive).

`CC(O)CNc1ncnc2cc(-c3ccc(F)cc3)sc12` (stereo unspecified): the inhibition was -11.1% (inactive).

On to `CN(Cc1ccc(Cl)s1)C(=O)CCl`, for which the inhibition was 99.8% (active). With `O=C1C=C(c2ccccc2)C[C@H](c2cccs2)[C@H]1n1cnc([N+](=O)[O-])c1`, the inhibition was -24.8% (inactive). With `O=C1Nc2cc(Cl)c(Cl)cc2N(O)N1c1ccc(Cl)cc1` the figure was 11.5% (inactive).

With `CC(C)NC(=O)NC(=O)COC(=O)c1cc[n+]([O-])cc1`, the inhibition is -6.6% (inactive). With `Cc1cc(CNC(=O)Cn2cc([N+](=O)[O-])cn2)c2ccccc2n1` the figure was -28.9% (inactive); with `CCc1c(C)nc2ncnn2c1NCCc1ccc(Cl)cc1`, 57.5% (active). With `COC(=O)c1cn(CCOc2ccccc2)c2ccccc12`, the inhibition was -11.9% (inactive). Regarding `Cc1cc(C(F)(F)F)nn1CC(=O)NNC(=S)NCC(C)C`, the inhibition was -1.1% (inactive). The same measure for `Fc1cccc(Cl)c1CNC(c1ccccc1)c1ccccc1`: 9.2% (inactive); for `COc1ccc(NC(=O)C2=C(C)NC(=S)NC2c2ccc(O)c(OC)c2)cc1` (stereo unspecified): -36.2% (inactive). As for `Cc1cccc(NC(=O)Cn2c(O)c(N=NC(N)=S)c3ccccc32)c1`, the inhibition is -3.4% (inactive). Take `Cc1ccc2nc3sc(C(=O)Nc4ccc(N5CCOCC5)cc4)c(N)c3cc2c1`: the inhibition is -21.9% (inactive). Consider `CCOc1cc(/C=N\Nc2ncc(F)c(N3CCOCC3)n2)ccc1Oc1nc(Cl)ncc1F`, for which the inhibition is 19.9% (inactive). With `O=C1C2C3C=CC(CO)(O3)C2C(=O)N1c1ccccc1-c1ccccc1` (stereo unspecified), the inhibition was 72.3% (active). As to `Fc1ccc(COc2ccc(-c3nnco3)cc2)cc1`, the inhibition is -10.4% (inactive).

In the case of `CCOC(=O)/C=C/C(=O)OCC(=O)NC(c1ccccc1)c1ccccc1`, the inhibition is 25.7% (inactive). With `COc1ccc([N+](=O)[O-])cc1NC(=S)Nc1ccccc1` the figure was 4.9% (inactive); with `Cc1ccc(NC(=O)Cn2nnc3ccccc32)c(C)c1`, -16.7% (inactive).

Turning to `COc1ccc(C2CC(c3cccs3)=NN2S(C)(=O)=O)cc1` (stereo unspecified), the inhibition is -18% (inactive). For the molecule `O=C(NCC1CCCO1)c1ccc(Oc2ccc([N+](=O)[O-])cc2)cc1` (stereo unspecified), the inhibition was 42.4% (active). Consider `CCOCC(=O)Nc1c(C(=O)N2CCN(c3ncccn3)CC2)oc2ccccc12`, for which the inhibition was -37.9% (inactive).

As for `CCCNC(=O)C(=O)NCC1CCCN1CC` (stereo unspecified), the inhibition is -18.5% (inactive). Take `O=C(Cc1ccc(F)cc1)NCCc1cnc[nH]1`: the inhibition is -7.3% (inactive). Consider `C=CCn1cc(C(=O)OCC)c(=O)c2cc(F)c(F)cc21`, for which the inhibition is 2.3% (inactive). In the case of `COc1ccc(N2CCN(C(c3ccccc3OC)c3nnnn3C3CCCC3)CC2)cc1` (stereo unspecified), the inhibition is -19.3% (inactive).
